# Reference: the supplement of paper PMC8728848
# About 410 targets per protein were measured; listed, in parts, are those with the strongest signals and a random draw of the rest.
# B1: Epa2 (Candida glabrata) (protein)
# chain: MGSSHHHHHHSSGLVPRGSHMASSKDPTSFPMGCSPQVLKTQPGLAVKLYSYGHPVPGCAYNTYQYPDFPRSGYKKERKLADITGVNGRIDIDLKPNDPCRVLSGNLPSNYNYQNTLTYTNFTMILYGYFQPKVTGYHTFNLEADDLLFMNLGAGNAFDCCRAESTLDNFGNYQSYSIWGTDKATADLTVFLVSGIYYPIRLFYVNRDNNAVLDFSFSTEFNKEIIHDFTSYFFSASDEEQCPGNI
# How the values were obtained:
# Assay in all cases: glycan array binding signal (z-score within array); higher = stronger binding
# Details in all cases: glycan notation: IUPAC condensed, linker removed
# [1] = target: Gal6S(b1-4)GlcNAc6S
# Summary of the method: (§1)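 Arrays were curated from the Consortium for Functional Glycomics database, 3228 in total, and kept only where the protein sequence was available. Binding is expressed as a within-array Z-score. This score was averaged across arrays of the same protein sequence at different concentrations or buffers and across linkers, and negative values can be read as non-binding.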
# [2] = target: GalNAc(b1-3)Gal(a1-4)Gal(b1-4)GlcNAc(b1-3)Gal(b1-4)Glc
# Summary of the method: as §1
# [3] = target: GalNAc4S6S(b1-4)GlcNAc
# Summary of the method: as §1
# [4] = target: Glc(b1-4)Glc
# Summary of the method: as §1
# [5] = target: GlcA(b1-6)Gal
# Summary of the method: as §1
# [6] = target: GlcNAc(a1-4)Gal(b1-4)GalNAc
# Summary of the method: as §1
# [7] = target: GlcNAc(b1-2)[GlcNAc(b1-6)]Man(a1-6)[GlcNAc(b1-2)Man(a1-3)]Man(b1-4)GlcNAc(b1-4)GlcNAc
# Summary of the method: as §1
# [8] = target: GlcNAc(b1-2)[GlcNAc(b1-6)]Man(a1-6)[GlcNAc(b1-4)][GlcNAc(b1-2)Man(a1-3)]Man(b1-4)GlcNAc(b1-4)GlcNAc
# Summary of the method: as §1
# [9] = target: GlcNAc(b1-4)GlcNAc(b1-4)GlcNAc(b1-4)GlcNAc(b1-4)GlcNAc(b1-4)GlcNAc
# Summary of the method: as §1
# [10] = target: Kdn(a2-3)Gal(b1-3)GalNAc
# Summary of the method: as §1
# [11] = target: Man(a1-2)Man(a1-3)[Man(a1-6)]Man(a1-6)[Man(a1-2)Man(a1-3)]Man(b1-4)GlcNAc(b1-4)GlcNAc
# Summary of the method: as §1
# [12] = target: Neu5Ac(a2-3)Gal(b1-3)GlcNAc6S
# Summary of the method: as §1
# [13] = target: Neu5Ac(a2-3)Gal(b1-3)[GlcNAc(b1-6)]GalNAc
# Summary of the method: as §1
# [14] = target: Neu5Ac(a2-3)Gal(b1-3)[Neu5Ac(a2-6)]GlcNAc(b1-3)[Fuc(a1-3)[Gal(b1-4)]GlcNAc(b1-6)]Gal(b1-4)Glc
# Summary of the method: as §1
# [15] = target: Neu5Ac(a2-3)Gal(b1-4)Glc
# Summary of the method: as §1
# [16] = target: Neu5Ac(a2-3)Gal(b1-4)GlcNAc(b1-2)Man
# Summary of the method: as §1
# [17] = target: Neu5Ac(a2-3)Gal(b1-4)GlcNAc(b1-3)Gal(b1-4)GlcNAc(b1-2)Man(a1-3)[Neu5Ac(a2-3)Gal(b1-4)GlcNAc(b1-3)Gal(b1-4)GlcNAc(b1-2)Man(a1-6)]Man(b1-4)GlcNAc(b1-4)GlcNAc
# Summary of the method: as §1
# [18] = target: Neu5Ac(a2-3)Gal(b1-4)GlcNAc(b1-3)Gal(b1-4)GlcNAc(b1-3)Gal(b1-4)GlcNAc(b1-2)Man(a1-3)[Neu5Ac(a2-3)Gal(b1-4)GlcNAc(b1-3)Gal(b1-4)GlcNAc(b1-3)Gal(b1-4)GlcNAc(b1-2)Man(a1-6)]GalNAc
# Summary of the method: as §1
# [19] = target: Neu5Ac(a2-3)Gal(b1-4)GlcNAc(b1-3)[Neu5Ac(a2-3)Gal(b1-4)GlcNAc(b1-6)]GalNAc
# Summary of the method: as §1
# [20] = target: Neu5Ac(a2-3)Gal(b1-4)[Fuc(a1-3)]GlcNAc(b1-2)Man
# Summary of the method: as §1
# [21] = target: Neu5Ac(a2-6)Gal(b1-4)GlcNAc(b1-2)Man(a1-3)[GlcNAc(b1-2)Man(a1-6)]Man(b1-4)GlcNAc(b1-4)GlcNAc
# Summary of the method: as §1
# [22] = target: Neu5Ac(a2-6)Gal(b1-4)GlcNAc(b1-2)Man(a1-3)[Neu5Ac(a2-3)Gal(b1-4)GlcNAc(b1-2)Man(a1-6)]Man(b1-4)GlcNAc(b1-4)GlcNAc
# Summary of the method: as §1
# [23] = target: Neu5Ac(a2-6)Gal(b1-4)GlcNAc(b1-2)Man(a1-3)[Neu5Ac(a2-6)Gal(b1-4)GlcNAc(b1-2)Man(a1-6)]Man(b1-4)GlcNAc(b1-4)[Fuc(a1-6)]GlcNAc
# Summary of the method: as §1
# [24] = target: Neu5Ac(a2-6)Gal(b1-4)GlcNAc6S
# Summary of the method: as §1
# [25] = target: Neu5Ac(a2-6)GlcNAc(b1-4)GlcNAc(b1-4)GlcNAc
# Summary of the method: as §1
# [26] = target: Neu5Ac(a2-8)Neu5Gc(a2-3)Gal(b1-4)GlcNAc
# Summary of the method: as §1
# [27] = target: Neu5Ac9Ac(a2-3)Gal(b1-4)GlcNAc
# Summary of the method: as §1
# [28] = target: Neu5Ac9Ac(a2-6)Gal(b1-4)GlcNAc
# Summary of the method: as §1
# [29] = target: Neu5Gc(a2-3)Gal(b1-4)GlcNAc
# Summary of the method: as §1
binder,measurement,setting,value
B1,glycan array binding signal (z-score),[1],2.81
same,glycan array binding signal (z-score),[2],1.03
same,glycan array binding signal (z-score),[3],0.176
same,glycan array binding signal (z-score),[4],0.058
same,glycan array binding signal (z-score),[5],0.586
same,glycan array binding signal (z-score),[6],-0.65
same,glycan array binding signal (z-score),[7],-0.896
same,glycan array binding signal (z-score),[8],-0.884
same,glycan array binding signal (z-score),[9],-0.072
same,glycan array binding signal (z-score),[10],2.25
same,glycan array binding signal (z-score),[11],-1.18
same,glycan array binding signal (z-score),[12],0.604
same,glycan array binding signal (z-score),[13],-0.044
same,glycan array binding signal (z-score),[14],0.369
same,glycan array binding signal (z-score),[15],0.776
same,glycan array binding signal (z-score),[16],3.5
same,glycan array binding signal (z-score),[17],0.377
same,glycan array binding signal (z-score),[18],2.23
same,glycan array binding signal (z-score),[19],3.03
same,glycan array binding signal (z-score),[20],-0.325
same,glycan array binding signal (z-score),[21],-0.681
same,glycan array binding signal (z-score),[22],-0.821
same,glycan array binding signal (z-score),[23],-0.149
same,glycan array binding signal (z-score),[24],-0.614
same,glycan array binding signal (z-score),[25],-0.626
same,glycan array binding signal (z-score),[26],-1.11
same,glycan array binding signal (z-score),[27],-0.074
same,glycan array binding signal (z-score),[28],-0.169
same,glycan array binding signal (z-score),[29],-0.248
